The full data set covers some 7,900 targets. This sample favours those with a hit. About 0.6% of all pairs of compound and target were hits. A number with no mark means an inactive call.
Legend:
Assay in all cases: log2 fold change, soluble protein after heating vs DMSO (PISA); higher = thermal stabilisation; K562 cells, 10 uM, 30 min; active = over 0.2 and 3.5 SD of the protein, either way, in both replicates (recomputed)
[1] = compound: CC[C@@H]1C(=O)N(C)c2cnc(Nc3ccc(C(=O)NC4CCN(C)CC4)cc3OC)nc2N1C1CCCC1
Outline: (§1)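 Aliquots of K562 cells (2×10^6 cells/mL) treated with 10 μM compound for 30 min were heated for 3 min over 48°C-58°C. After pooling and extraction in PBS with 0.5% NP-40 at 4°C, soluble protein from a 21,000xg, 90 min spin was quantified by TMTpro 16plex LC-MS/MS with channel sums equalised. Thermal stability is expressed against control samples, from duplicates, as a log2 fold change.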

volasertib = compound: CC[C@@H]1C(=O)N(C)c2cnc(Nc3ccc(C(=O)N[C@H]4CC[C@H](N5CCN(CC6CC6)CC5)CC4)cc3OC)nc2N1C(C)C [volasertib]
Outline: as §1

[2] = compound: CC[C@H](C)N1C=C(C2=C(C=C(C=C21)C3=CN=C(C=C3)N4CCNCC4)C(=O)NCC5=C(C=C(NC5=O)C)C)C
Outline: as §1

epoxomicin = compound: CC[C@H](C)[C@@H](C(=O)N[C@@H]([C@@H](C)O)C(=O)N[C@@H](CC(C)C)C(=O)[C@]1(CO1)C)NC(=O)[C@H]([C@@H](C)CC)N(C)C(=O)C [epoxomicin]
Outline: as §1

[3] = compound: CCn1c(C(=O)N(C2CC2)C2CC2)cc2c3c(ncn3C)c(Nc3cc(C)n(C)n3)nc21
Outline: as §1

[4] = compound: CCn1cc(-c2ccnc3[nH]c(-c4cccc(CN(C)C)c4)cc23)c(-c2ccc(NC(=O)N(C)C)cc2)n1
Outline: as §1

[5] = compound: CN(C)CC(=O)Nc1ccc2[nH]c(=O)c3ccccc3c2c1
Outline: as §1

rosiglitazone = compound: CN(CCOC1=CC=C(C=C1)C[C@H]2C(=O)NC(=O)S2)C3=CC=CC=N3 (racemic) [rosiglitazone]
Outline: as §1

[6] = compound: CN1C2=C(C3=C1C(=O)N(N=C3)CC4=CC(=CC=C4)N)SC(=C2)S(=O)C
Outline: as §1

[7] = compound: CN1CCC(CNc2ccc3ncc(-c4cccc(OC(F)(F)F)c4)n3n2)CC1
Outline: as §1

saracatinib = compound: CN1CCN(CCOc2cc(OC3CCOCC3)c3c(Nc4c(Cl)ccc5c4OCO5)ncnc3c2)CC1 [saracatinib]
Outline: as §1

sotrastaurin = compound: CN1CCN(c2nc(C3=C(c4c[nH]c5ccccc45)C(=O)NC3=O)c3ccccc3n2)CC1 [sotrastaurin]
Outline: as §1

alvocidib = compound: CN1CC[C@H](c2c(O)cc(O)c3c(=O)cc(-c4ccccc4Cl)oc23)[C@H](O)C1 [alvocidib]
Outline: as §1

Tubastatin A = compound: CN1CCc2c(c3ccccc3n2Cc2ccc(C(=O)NO)cc2)C1 [Tubastatin A]
Outline: as §1

[8] = compound: CNC(=O)C1=CC=CC=C1NC2=NC(=NC=C2Cl)NC3=C(C=C(C=C3)N4CCOCC4)OC
Outline: as §1

defactinib = compound: CNC(=O)c1ccc(Nc2ncc(C(F)(F)F)c(NCc3nccnc3N(C)S(C)(=O)=O)n2)cc1 [defactinib]
Outline: as §1

rucaparib = compound: CNCc1ccc(-c2[nH]c3cc(F)cc4c3c2CCNC4=O)cc1 [rucaparib]
Outline: as §1

[9] = compound: CNc1nc(-c2ccc3c(N)n[nH]c3c2)cc(N2C[C@@H](C(=O)NC3CCCCC3)CC[C@H]2C)n1
Outline: as §1

encorafenib = compound: COC(=O)N[C@@H](C)CNc1nccc(-c2cn(C(C)C)nc2-c2cc(Cl)cc(NS(C)(=O)=O)c2F)n1 [encorafenib]
Outline: as §1

[10] = compound: COC(=O)[C@H](CCSC)NC(=O)C1=C(C=C(C=C1)NC[C@H](CS)N)C2=CC=CC=C2
Outline: as §1

UniProt Q9Y4P1, sequence (Q9Y4P1 whole entry, looked up): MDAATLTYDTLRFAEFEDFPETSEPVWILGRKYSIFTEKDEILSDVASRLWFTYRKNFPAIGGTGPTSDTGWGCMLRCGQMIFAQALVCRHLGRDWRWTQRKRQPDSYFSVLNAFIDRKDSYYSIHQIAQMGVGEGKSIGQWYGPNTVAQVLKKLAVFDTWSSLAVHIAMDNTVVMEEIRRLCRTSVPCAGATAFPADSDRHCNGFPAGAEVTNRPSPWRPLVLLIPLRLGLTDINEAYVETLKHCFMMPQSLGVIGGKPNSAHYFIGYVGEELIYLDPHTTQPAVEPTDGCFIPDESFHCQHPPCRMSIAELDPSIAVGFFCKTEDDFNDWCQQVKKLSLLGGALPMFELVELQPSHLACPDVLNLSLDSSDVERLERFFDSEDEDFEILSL
UniProt Q15904, sequence (Q15904 whole entry, looked up): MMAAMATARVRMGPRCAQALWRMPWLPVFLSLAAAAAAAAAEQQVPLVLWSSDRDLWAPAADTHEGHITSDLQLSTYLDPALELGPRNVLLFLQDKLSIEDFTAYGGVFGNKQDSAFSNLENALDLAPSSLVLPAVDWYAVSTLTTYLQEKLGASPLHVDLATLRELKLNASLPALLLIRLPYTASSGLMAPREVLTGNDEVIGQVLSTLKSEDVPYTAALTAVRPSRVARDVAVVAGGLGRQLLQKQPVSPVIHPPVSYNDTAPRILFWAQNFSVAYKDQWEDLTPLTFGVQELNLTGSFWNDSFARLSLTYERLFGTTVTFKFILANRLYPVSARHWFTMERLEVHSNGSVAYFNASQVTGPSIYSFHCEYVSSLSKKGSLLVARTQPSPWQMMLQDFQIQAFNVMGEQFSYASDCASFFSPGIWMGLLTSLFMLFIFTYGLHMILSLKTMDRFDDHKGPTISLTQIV
UniProt P52895, sequence (P52895 whole entry, looked up): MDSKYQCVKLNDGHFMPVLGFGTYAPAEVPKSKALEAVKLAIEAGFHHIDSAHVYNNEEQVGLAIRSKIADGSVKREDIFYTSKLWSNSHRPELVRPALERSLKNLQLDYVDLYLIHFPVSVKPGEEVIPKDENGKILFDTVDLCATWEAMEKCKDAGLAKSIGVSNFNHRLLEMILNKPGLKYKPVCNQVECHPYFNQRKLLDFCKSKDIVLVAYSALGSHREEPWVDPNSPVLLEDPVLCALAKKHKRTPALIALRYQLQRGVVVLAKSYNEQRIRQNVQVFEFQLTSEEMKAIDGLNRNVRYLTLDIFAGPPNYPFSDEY
UniProt Q13795, sequence (Q13795 whole entry, looked up): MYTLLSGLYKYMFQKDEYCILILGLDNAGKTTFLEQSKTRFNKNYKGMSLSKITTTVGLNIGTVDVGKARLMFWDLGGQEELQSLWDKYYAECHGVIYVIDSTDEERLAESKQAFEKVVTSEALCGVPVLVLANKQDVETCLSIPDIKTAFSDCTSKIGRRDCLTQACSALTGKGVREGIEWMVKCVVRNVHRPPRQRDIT
UniProt O14727, sequence (O14727 whole entry, looked up): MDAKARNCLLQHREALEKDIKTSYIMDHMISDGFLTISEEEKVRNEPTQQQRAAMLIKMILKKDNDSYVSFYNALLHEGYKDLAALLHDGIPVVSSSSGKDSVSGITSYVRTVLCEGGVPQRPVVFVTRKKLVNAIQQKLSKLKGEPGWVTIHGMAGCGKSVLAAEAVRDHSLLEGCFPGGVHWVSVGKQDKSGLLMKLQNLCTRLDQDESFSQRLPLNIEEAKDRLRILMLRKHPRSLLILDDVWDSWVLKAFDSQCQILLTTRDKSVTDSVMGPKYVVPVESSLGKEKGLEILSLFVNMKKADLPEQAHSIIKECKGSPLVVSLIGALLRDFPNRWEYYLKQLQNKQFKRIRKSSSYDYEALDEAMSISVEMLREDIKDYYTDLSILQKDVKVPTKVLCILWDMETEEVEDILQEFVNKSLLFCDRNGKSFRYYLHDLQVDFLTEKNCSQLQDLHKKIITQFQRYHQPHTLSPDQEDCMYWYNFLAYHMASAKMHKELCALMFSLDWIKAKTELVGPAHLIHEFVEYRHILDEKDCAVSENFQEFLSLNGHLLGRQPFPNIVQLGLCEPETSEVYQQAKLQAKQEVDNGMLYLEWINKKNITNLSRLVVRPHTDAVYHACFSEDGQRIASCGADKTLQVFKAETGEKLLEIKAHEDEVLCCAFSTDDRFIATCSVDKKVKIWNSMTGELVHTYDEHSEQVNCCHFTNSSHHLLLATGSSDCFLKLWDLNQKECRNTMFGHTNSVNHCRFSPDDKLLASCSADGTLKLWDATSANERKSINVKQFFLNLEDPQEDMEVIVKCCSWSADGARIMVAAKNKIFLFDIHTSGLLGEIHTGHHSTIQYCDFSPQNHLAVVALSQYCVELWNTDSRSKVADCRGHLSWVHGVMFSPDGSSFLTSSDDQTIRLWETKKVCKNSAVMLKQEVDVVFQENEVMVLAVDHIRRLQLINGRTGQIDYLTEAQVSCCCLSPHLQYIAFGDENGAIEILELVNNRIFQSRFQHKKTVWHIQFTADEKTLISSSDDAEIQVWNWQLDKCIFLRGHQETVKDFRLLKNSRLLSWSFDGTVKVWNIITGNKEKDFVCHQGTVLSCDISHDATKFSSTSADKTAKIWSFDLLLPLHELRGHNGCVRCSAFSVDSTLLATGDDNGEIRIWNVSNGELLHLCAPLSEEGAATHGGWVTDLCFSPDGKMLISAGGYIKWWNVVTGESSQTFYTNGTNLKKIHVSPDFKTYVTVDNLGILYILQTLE
UniProt Q96KE9, sequence (Q96KE9 whole entry, looked up): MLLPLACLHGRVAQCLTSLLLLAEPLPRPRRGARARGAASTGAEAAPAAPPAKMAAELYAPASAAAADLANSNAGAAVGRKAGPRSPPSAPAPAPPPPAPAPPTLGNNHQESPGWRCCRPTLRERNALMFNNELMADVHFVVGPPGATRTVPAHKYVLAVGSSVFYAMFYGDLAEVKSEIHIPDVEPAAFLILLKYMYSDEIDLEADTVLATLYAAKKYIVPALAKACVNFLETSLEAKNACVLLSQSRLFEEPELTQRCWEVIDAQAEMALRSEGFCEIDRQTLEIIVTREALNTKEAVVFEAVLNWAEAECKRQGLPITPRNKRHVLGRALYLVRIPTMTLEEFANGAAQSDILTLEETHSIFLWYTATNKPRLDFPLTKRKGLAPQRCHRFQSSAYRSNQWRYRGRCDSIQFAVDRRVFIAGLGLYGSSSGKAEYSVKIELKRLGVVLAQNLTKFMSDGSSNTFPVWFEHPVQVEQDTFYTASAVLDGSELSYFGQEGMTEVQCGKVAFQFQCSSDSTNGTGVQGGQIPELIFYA
UniProt Q96P47, sequence (Q96P47 whole entry, looked up): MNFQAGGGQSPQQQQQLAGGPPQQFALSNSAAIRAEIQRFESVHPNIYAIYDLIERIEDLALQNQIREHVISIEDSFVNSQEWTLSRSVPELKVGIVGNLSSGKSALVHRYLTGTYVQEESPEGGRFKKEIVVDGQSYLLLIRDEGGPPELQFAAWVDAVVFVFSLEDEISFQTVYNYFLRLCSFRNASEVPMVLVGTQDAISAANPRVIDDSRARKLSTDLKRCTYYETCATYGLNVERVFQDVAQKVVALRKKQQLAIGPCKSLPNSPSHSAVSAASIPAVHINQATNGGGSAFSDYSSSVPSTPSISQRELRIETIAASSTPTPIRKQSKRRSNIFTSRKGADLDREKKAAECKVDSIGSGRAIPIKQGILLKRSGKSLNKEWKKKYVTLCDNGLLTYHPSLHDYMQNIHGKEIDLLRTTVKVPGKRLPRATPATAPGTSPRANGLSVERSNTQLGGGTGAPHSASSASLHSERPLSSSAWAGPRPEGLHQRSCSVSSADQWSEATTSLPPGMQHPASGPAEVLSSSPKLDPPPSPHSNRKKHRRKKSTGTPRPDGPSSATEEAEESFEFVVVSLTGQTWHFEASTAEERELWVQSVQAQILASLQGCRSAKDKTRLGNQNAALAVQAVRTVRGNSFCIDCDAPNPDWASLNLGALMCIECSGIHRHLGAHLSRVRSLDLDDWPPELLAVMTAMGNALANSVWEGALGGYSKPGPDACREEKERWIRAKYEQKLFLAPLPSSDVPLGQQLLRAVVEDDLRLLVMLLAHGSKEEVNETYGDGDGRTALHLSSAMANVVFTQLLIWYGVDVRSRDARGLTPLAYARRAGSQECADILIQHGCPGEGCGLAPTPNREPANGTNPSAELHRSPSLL
UniProt Q9H8Y5, sequence (Q9H8Y5 whole entry, looked up): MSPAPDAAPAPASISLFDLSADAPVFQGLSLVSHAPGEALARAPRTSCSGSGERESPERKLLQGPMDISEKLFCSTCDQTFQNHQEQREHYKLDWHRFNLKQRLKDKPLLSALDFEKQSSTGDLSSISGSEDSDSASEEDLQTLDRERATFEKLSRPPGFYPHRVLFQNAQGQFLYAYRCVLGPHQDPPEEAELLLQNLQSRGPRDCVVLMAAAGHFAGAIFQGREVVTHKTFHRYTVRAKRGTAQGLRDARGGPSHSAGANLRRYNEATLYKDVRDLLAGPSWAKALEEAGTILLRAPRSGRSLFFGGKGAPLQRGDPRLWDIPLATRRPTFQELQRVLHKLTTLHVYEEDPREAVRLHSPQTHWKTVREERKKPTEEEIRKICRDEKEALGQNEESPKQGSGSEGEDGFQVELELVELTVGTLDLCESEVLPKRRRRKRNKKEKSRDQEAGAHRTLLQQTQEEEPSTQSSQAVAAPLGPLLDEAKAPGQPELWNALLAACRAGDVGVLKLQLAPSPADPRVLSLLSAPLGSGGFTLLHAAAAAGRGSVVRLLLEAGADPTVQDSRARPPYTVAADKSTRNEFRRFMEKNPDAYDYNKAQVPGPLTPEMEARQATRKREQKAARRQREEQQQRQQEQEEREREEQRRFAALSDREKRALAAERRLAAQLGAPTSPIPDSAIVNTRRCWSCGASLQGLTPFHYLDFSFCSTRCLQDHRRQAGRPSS
UniProt P56385, sequence (P56385 whole entry, looked up): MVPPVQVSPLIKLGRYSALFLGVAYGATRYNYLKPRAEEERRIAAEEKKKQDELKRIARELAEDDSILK
UniProt P53680, sequence (P53680 whole entry, looked up): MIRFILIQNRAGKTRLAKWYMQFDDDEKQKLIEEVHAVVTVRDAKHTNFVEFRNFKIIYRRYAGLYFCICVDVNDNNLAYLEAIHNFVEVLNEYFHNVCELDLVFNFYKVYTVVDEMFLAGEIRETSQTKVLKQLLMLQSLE

Row | Target | log2 fold change [1] | log2 fold change (volasertib) | log2 fold change [2] | log2 fold change (epoxomicin) | log2 fold change [3] | log2 fold change [4] | log2 fold change [5] | log2 fold change (rosiglitazone) | log2 fold change [6] | log2 fold change [7] | log2 fold change (saracatinib) | log2 fold change (sotrastaurin) | log2 fold change (alvocidib) | log2 fold change (Tubastatin A) | log2 fold change [8] | log2 fold change (defactinib) | log2 fold change (rucaparib) | log2 fold change [9] | log2 fold change (encorafenib) | log2 fold change [10]
1 | ARMC8 (UniProt Q8IUR7) | -0.055 | -0.14 | 0.053 | -0.008 | -0.005 | 0.003 | -0.007 | -0.029 | 0.053 | 0.043 | -0.05 | -0.07 | -0.049 | 0.009 | 0.016 | -0.005 | 0.017 | 0.228 | 0.026 | -0.031
2 | ATP5ME (UniProt P56385) | 0.004 | 0.038 | -0.048 | 0.075 | -0.002 | 0.002 | -0.054 | -0.013 | 0.018 | 0.069 | 0.026 | 0.009 | 0.04 | -0.009 | -0.006 | 0.029 | -0.022 | -0.069 | -0.07 | 0.023
3 | BTBD6 (UniProt Q96KE9) | 0.017 | 0.001 | -0.033 | -0.059 | -0.163 | -0.356 | 0.066 | 0 | -0.112 | -0.021 | -0.031 | 0.021 | -0.143 | 0.211 | -0.141 | -0.131 | 0.327 | 0.082 | -0.101 | -0.009
4 | AP2S1 (UniProt P53680) | 0.035 | 0.018 | -0.024 | -0.022 | 0.023 | -0.008 | -0.071 | 0.02 | -0.005 | 0.037 | 0.012 | 0.009 | -0.009 | 0.009 | 0.077 | 0.038 | 0.019 | -0.012 | 0.077 | 0.025
5 | ATRN (UniProt O75882) | 0.029 | -0.094 | -0.019 | 0.063 | -0.1 | 0.004 | -0.01 | -0.096 | 0.095 | 0.121 | 0.05 | -0.047 | -0.024 | 0.012 | -0.017 | -0.065 | 0.022 | 0.12 | -0.05 | 0.045
6 | ARFRP1 (UniProt Q13795) | -0.038 | -0.05 | 0.048 | 0.037 | 0.026 | -0.23 | 0.012 | -0.021 | -0.021 | 0.071 | 0.108 | -0.035 | -0.008 | -0.059 | 0.037 | 0.01 | 0.033 | 0.031 | -0.027 | -0.137
7 | ATP6AP1 (UniProt Q15904) | -0.05 | -0.02 | 0.033 | 0.09 | 0.011 | 0.037 | -0.074 | 0 | 0.098 | 0.016 | -0.021 | -0.097 | 0.055 | 0.043 | -0.011 | 0.066 | -0.057 | -0.006 | 0.053 | -0.031
8 | ANKZF1 (UniProt Q9H8Y5) | -0.063 | -0.055 | 0.036 | -0.001 | -0.036 | 0.004 | -0.076 | -0.002 | 0.214 | 0.066 | -0.146 | -0.093 | 0.034 | 0.088 | 0.04 | 0.123 | 0.167 | 0.156 | 0.119 | -0.274
9 | AGPAT1 (UniProt Q99943) | -0.032 | -0.243 (active) | 0.015 | -0.056 | -0.007 | -0.006 | 0.032 | -0.011 | -0.102 | 0.315 (active) | -0.009 | 0.045 | 0.002 | -0.004 | 0.074 | -0.079 | -0.109 | -0.011 | 0.039 | 0.003
10 | ANAPC2 (UniProt Q9UJX6) | -0.071 | -0.338 (active) | 0.023 | -0.031 | -0.027 | -0.018 | 0.004 | 0.191 | 0.03 | -0.001 | -0.003 | -0.084 | -0.02 | 0.009 | -0.011 | -0.049 | 0.027 | -0.063 | 0.124 | 0.006
11 | ATG4B isoform 2 (UniProt Q9Y4P1) | -0.007 | -0.441 | 0.16 | -0.013 | 0.011 | 0.039 | 0.08 | 0.136 | 0.1 | -0.302 | -0.186 | -0.297 | -0.19 | 0.02 | 0.027 | -0.263 | -0.02 | 0.004 | -0.003 | -0.04
12 | BAIAP2 (UniProt Q9UQB8) | -0.045 | -0.089 | 0.082 | 0.14 | -0.011 | -0.05 | -0.019 | 0.038 | -0.015 | -0.142 | 0.009 | -0.016 | -0.017 | 0.036 | -0.103 | -0.097 | 0.014 | -0.017 | 0.006 | -0.022
13 | AMD1 (UniProt P17707) | 0.061 | -0.098 | 0.099 | 0.057 | -0.073 | -0.033 | -0.101 | 0.089 |  | -0.091 |  | -0.017 |  | 0.014 | 0.02 | 0.082 | -0.08 |  | 0.023 | 0.042
14 | AGAP3 isoform 4 (UniProt Q96P47) | 0.154 | -0.038 | 0.105 | 0.034 | 0.019 |  |  | 0.162 |  |  |  | -0.233 | -0.011 | 0.166 | -0.033 |  | 0.178 |  | -0.104 | 
15 | APAF1 (UniProt O14727) | -0.123 | -0.076 | 0.187 | -0.045 | -0.231 | -0.009 | 0.037 |  | 0.148 | -0.088 | -0.088 | 0 | -0.026 |  | 0.109 | 0.082 | 0.103 | 0.032 | 0.158 | 0.05
16 | ATR (UniProt Q13535) | -0.063 | -0.197 | -0.02 | 0.048 | -0.071 | -0.041 | 0.052 | 0.049 | -0.017 | 0 | -0.044 | -0.013 | -0.107 | 0.02 | 0.014 | -0.035 | 0.008 | 0.039 | 0.008 | -0.024
17 | AKR1C2 (UniProt P52895) | 0.27 | 0.087 | 0.03 | -0.139 | -0.039 | 0.002 | -0.006 | -0.001 | 0.568 (active) | -0.016 | -0.108 | -0.009 | 0.08 | 0.111 | 0.052 | 0.146 | 0.146 | 0.047 | 0.094 | -0.06

— the supplement of paper PMC10849652
